Active and inactive are the calls of the source. Unless noted, how the calls were made is not given here.
Legend:
[1] = system: Wnt5a (protein binding on small-molecule microarray); assay: Wnt5a binders on small-molecule microarray, primary screen, biophysical, 635/667 nm fluorescence (AID 1142); details: 635 nm fluorescence, higher = more signal;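 further: fluorescence read at 667 nm with signal to noise per printed feature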
[2] = cell viability in Huh7 cells, primary screen, cytotoxicity control for HCV replication inhibitor project, CellTiter-Glo luminescence, basal, 48 h (AID 1143); details: Huh7 HCV replicon, higher = more signal, called active from +8 up or from −8 down;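 further: Huh7 hepatoma cells carrying a hepatitis C replication reporter with no stimulus; test concentration not given here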
[3] = P. aeruginosa biofilm formation inhibitors, primary screen, PAO1 strain, BacTiter-Glo luminescence, LB-PBS (AID 1144); details: 12 h, higher = more signal
[4] = CREB reporter modulators without forskolin, primary screen, cell-based, PC12, CRE-LacZ reporter, unstimulated (AID 1145); details: no forskolin, luminescence, 4.5 h, higher = more signal, called active from +8 up or from −8 down
[5] = CREB reporter modulators under forskolin, primary screen, cell-based, PC12, CRE-LacZ reporter, forskolin-stimulated (AID 1146); details: luminescence, 4.5 h, higher = more signal, called active from +8 up or from −8 down;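 further: PC12 cells with 6xCRE LacZ reporter stimulated by forskolin 10 µM; beta-galactosidase reporter signal reflecting CREB driven transcription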
[6] = biological target: Streptavidin (Streptomyces avidinii) (UniProt P22629); assay: streptavidin binders on small-molecule microarray, primary screen, artefact control for SMM compound annotation, biophysical, 635/667 nm fluorescence (AID 1147); details: streptavidin binding, higher = more signal;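 further: signal reflects streptavidin binding to arrayed compounds as a control protein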
[7] = small-molecule binders of probe aInhba, primary screen, biochemical, small-molecule microarray, 635/667 nm fluorescence (AID 1148); details: higher = more signal;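 further: score merges 667nm spot fluorescence with signal-to-noise for antibody binding to printed compounds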
[8] = biological target: Torsin-1A (Homo sapiens) (UniProt O14656); assay: torsin A binders from cell lysate, primary screen, small-molecule microarray, wild-type, 635/667 nm (AID 1149); details: COS7 hTOR1A-WT lysate, 635 nm fluorescence, higher = more signal
[9] = biological target: Torsin-1A (Homo sapiens) (UniProt O14656); assay: small-molecule binders of mutant TOR1A in lysate, primary screen, cell lysate, small-molecule microarray, COS7 lysate, 635/667 nm fluorescence (AID 1150); details: COS7 hTOR1A mutant lysate, 635 nm fluorescence, higher = more signal;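 further: score pools 667 nm emission and signal to noise measuring lysate protein binding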
[10] = system: Sonic hedgehog protein (Shh); assay: small-molecule binders of Shh protein, primary screen, biochemical, small-molecule microarray, 635/667 nm fluorescence (AID 1151); details: small-molecule microarray binding, 635 nm fluorescence; higher = more signal;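 further: Shh protein binding to compounds spotted on small-molecule microarray slides; score combines spot fluorescence intensity with signal-to-noise across triplicate slides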
[11] = E. coli DRC41 culture turbidity changes, primary screen, E. coli filamentation inducer project, strain DRC41, OD650, 48 h (AID 1152);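 further: E. coli MC1000 strain DRC41 lacking acrAB efflux pump and sulA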; details: E. coli DRC41 (acrAB sulA), higher = more signal, called active from +8 up or from −8 down
[12] = small-molecule binders of probe aLefty1, primary screen, biochemical, small-molecule microarray, 635/667 nm fluorescence (AID 1153); details: higher = more signal;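 further: score merges spot fluorescence with signal-to-noise ratio from the scanned slide images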
[13] = PSAC antagonists in infected red cells, primary screen, cell-based, P. falciparum Indochina, OD700, 1 h (AID 1154); details: P. falciparum Indochina infected RBC osmotic lysis, higher = more signal, called active from +8 up or from −8 down
[14] = PSAC antagonists in infected red cells, primary screen, cell-based, P. falciparum Indochina, OD700, 2 h (AID 1155);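 further: lysis reports solute entry through the parasite surface anion channel PSAC; channel blockers reduce lysis of infected cells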; details: P. falciparum Indochina infected erythrocytes, osmotic lysis OD700; higher = more signal, called active from +8 up or from −8 down
[15] = osmotic lysis modulators in infected erythrocytes, primary screen, PSAC antagonist project, cell-based, P. falciparum Indochina, OD700, 3 h (AID 1156); details: higher = more signal, called active from +8 up or from −8 down
[16] = PSAC antagonists in infected red cells, primary screen, cell-based, P. falciparum Indochina, OD700, 18 h (AID 1157); details: P. falciparum Indochina infected erythrocytes, osmotic lysis OD700, 18 h; higher = more signal, called active from +8 up or from −8 down
[17] = modulators of S6 phosphorylation in cells, primary screen, cell-based, A549, cytoblot, luminescence, serum-stimulated (AID 1158); details: A549 phospho-S6 cytoblot, 5 h, higher = more signal;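 further: serum-stimulated A549 lung adenocarcinoma cells; signal is phosphorylated S6 detected by cytoblot immunostaining with HRP secondary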
[18] = biological target: NADPH oxidase 2 (Homo sapiens) (UniProt P04839); assay: NOX2-dependent H2O2 signal modulators, primary screen, NOX inhibitor project, cell-based, HEK293-NOX2, PMA-stimulated, Amplex Red fluorescence (AID 1159); details: 45 min, higher = more signal, called active from +8 up or from −8 down; further: test concentration not given here
[19] = biological target: NADPH oxidase 4 (Homo sapiens) (UniProt Q9NPH5); assay: NOX4-dependent H2O2 signal modulators, primary screen, NOX inhibitor project, cell-based, HEK293-NOX4, tetracycline-induced, Amplex Red fluorescence (AID 1160); details: 45 min, higher = more signal, called active from +8 up or from −8 down
[20] = biological target: NADPH oxidase 5 (Homo sapiens) (UniProt Q96PH1); assay: NOX5-dependent H2O2 signal modulators, primary screen, NOX inhibitor project, cell-based, HEK293-NOX5, Amplex Red fluorescence (AID 1161); details: HEK293-NOX5, ionomycin, 45 min, higher = more signal
Chain of NADPH oxidase 5 (Homo sapiens) (Q96PH1 whole entry, looked up): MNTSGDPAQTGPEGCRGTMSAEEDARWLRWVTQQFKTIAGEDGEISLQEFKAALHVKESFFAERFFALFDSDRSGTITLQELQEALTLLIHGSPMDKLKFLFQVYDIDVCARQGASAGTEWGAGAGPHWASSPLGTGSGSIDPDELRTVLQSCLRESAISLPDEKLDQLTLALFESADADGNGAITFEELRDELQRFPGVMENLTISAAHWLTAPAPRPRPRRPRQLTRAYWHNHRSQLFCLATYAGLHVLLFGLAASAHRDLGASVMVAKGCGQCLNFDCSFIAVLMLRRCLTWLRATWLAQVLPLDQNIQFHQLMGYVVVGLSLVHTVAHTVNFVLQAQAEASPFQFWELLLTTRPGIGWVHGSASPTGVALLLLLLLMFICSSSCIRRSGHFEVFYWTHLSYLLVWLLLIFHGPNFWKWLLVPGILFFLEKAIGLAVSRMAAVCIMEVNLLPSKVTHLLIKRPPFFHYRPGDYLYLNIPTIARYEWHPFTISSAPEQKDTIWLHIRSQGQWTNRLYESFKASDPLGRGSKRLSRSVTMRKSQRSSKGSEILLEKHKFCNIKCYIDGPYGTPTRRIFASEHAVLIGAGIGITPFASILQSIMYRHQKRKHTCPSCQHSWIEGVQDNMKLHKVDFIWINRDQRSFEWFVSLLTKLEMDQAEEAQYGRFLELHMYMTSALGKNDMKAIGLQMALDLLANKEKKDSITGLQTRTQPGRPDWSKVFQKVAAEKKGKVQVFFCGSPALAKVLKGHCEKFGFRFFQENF

Chain of NADPH oxidase 4 (Homo sapiens) (Q9NPH5 whole entry, looked up): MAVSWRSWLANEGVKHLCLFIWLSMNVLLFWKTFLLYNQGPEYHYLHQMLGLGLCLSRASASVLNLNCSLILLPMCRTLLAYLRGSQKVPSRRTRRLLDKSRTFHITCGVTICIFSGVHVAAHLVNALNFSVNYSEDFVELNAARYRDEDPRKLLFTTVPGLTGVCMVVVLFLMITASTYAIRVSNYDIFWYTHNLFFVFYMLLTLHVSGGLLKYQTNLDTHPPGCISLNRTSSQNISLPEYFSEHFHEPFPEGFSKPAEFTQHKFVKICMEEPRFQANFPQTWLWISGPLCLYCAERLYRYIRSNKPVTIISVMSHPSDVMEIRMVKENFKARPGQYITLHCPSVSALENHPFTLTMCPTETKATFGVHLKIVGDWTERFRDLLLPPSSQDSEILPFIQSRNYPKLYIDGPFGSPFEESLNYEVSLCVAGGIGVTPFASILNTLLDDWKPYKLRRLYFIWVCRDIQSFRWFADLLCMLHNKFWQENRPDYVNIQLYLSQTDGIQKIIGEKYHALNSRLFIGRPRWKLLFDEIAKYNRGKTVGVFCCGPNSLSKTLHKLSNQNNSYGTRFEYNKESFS
Chain of Streptavidin (Streptomyces avidinii) (P22629 whole entry, looked up): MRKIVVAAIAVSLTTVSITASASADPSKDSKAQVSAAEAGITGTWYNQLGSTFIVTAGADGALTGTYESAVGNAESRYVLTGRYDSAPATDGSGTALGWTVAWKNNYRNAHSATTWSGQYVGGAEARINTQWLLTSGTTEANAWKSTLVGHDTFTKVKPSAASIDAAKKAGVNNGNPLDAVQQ
Chain of NADPH oxidase 2 (Homo sapiens) (P04839 whole entry, looked up): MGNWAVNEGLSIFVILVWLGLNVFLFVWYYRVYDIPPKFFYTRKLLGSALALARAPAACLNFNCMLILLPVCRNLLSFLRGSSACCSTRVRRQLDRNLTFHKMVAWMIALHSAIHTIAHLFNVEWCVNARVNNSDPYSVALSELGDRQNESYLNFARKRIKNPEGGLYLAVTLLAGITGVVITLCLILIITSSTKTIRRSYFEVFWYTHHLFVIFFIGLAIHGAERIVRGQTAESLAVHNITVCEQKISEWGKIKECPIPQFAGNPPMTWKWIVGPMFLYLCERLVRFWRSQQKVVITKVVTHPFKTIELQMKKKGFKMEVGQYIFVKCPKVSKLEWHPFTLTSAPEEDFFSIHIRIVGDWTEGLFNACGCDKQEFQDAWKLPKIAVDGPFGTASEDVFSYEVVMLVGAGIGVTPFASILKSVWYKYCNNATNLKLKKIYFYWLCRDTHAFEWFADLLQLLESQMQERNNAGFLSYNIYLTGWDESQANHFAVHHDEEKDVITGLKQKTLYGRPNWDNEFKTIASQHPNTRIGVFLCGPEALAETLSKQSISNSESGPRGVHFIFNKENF
Chain of Torsin-1A (Homo sapiens) (O14656 whole entry, looked up): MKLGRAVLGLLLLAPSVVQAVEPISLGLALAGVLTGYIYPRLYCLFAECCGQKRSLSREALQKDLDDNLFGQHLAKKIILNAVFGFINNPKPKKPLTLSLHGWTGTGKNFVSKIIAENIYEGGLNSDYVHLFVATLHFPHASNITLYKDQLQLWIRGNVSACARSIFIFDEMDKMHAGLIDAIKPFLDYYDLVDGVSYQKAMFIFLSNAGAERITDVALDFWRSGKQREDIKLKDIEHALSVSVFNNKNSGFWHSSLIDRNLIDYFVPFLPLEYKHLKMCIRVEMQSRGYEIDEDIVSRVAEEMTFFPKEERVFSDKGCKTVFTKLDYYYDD

SMILES	composite z-score [1]	z-score [2]	z-score [3]	z-score [4]	z-score [5]	composite z-score [6]	composite z-score [7]	composite z-score [8]	composite z-score [9]	composite z-score [10]	z-score [11]	composite z-score [12]	z-score [13]	z-score [14]	z-score [15]	z-score [16]	z-score [17]	z-score [18]	z-score [19]	z-score [20]
CN1C(=O)C2C(C1=O)C1C=C(CCCO)C2C(C2CC2)N1Cc1cc2c(cc1Br)OCO2 (stereo not given)	0.0949	-1.57 (inactive)	-0.0766 (inactive)	1.26 (inactive)	2.6 (inactive)	0.838	0.0569	1.2	1.5	0.265	-0.541 (inactive)	0.0041	3.48 (inactive)	0.68 (inactive)	0.3 (inactive)	0.307 (inactive)	-0.188	-0.84 (inactive)	-0.389 (inactive)	-0.349
COCCOC(=O)N1C(=O)[C@@]2(c3cc(C#CCC(C(=O)OC)C(=O)OC)ccc31)[C@H](c1ccc(O)cc1)N1[C@H](c3ccccc3)[C@H](c3ccccc3)OC(=O)[C@H]1[C@@H]2C(=O)NC[C@H](O)c1ccccc1	0.295	-2.04 (inactive)	-0.0824 (inactive)	-0.231 (inactive)	-0.196 (inactive)	1.7	-0.0774	0.941	0.468	0.49	1.47 (inactive)	-0.159	1.67 (inactive)	0.223 (inactive)	-5.49 (inactive)	-0.0973 (inactive)	-0.158	1.72 (inactive)	0.876 (inactive)	1.32
COCCOC(=O)N1C(=O)[C@@]2(c3cc(C#Cc4ccc(OC)cc4)ccc31)[C@H](c1ccc(OCCO)cc1)N1[C@H](c3ccccc3)[C@H](c3ccccc3)OC(=O)[C@H]1[C@@H]2C(=O)Nc1nc2ccccc2s1	0.144	-1.1 (inactive)	0.408 (inactive)	0.272 (inactive)	-0.175 (inactive)	1.19	0.164	0.29	0.461	0.691	0.905 (inactive)	0.101	4.12 (inactive)	2.5 (inactive)	-0.16 (inactive)	2.13 (inactive)	0.0972	1.29 (inactive)	0.402 (inactive)	0.944
O=C1O[C@H](c2ccccc2)[C@H](c2ccccc2)N2[C@H]1[C@@H](C(=O)Nc1nc3ccccc3s1)[C@]1(C(=O)Nc3ccc(C#CC4=CCCCC4)cc31)[C@H]2c1ccc(O)cc1	0.357	-4.09 (inactive)	-0.922 (inactive)	-0.671 (inactive)	0.0225 (inactive)	1.24	-0.103	-0.253	0.335	1	2.68 (inactive)	0.122	-0.559 (inactive)	-0.0042 (inactive)	-0.715 (inactive)	0.193 (inactive)	1.26	0.878 (inactive)	0.214 (inactive)	0.191
COCC1C2CC[C@H]3C(OCc4ccc(OC)cc4)OC[C@]4(C)[C@H]3C2=C(CN4C(=O)OC(C)(C)C)[C@H](C)C1COC (stereo not given in full)	0.261	-2.88 (inactive)	0.413 (inactive)	-0.185 (inactive)	-0.0287 (inactive)	2.08	-0.321	0.187	0.255	0.298	-1.23 (inactive)	-0.302	3.68 (inactive)	-0.556 (inactive)	0.308 (inactive)	-2.05 (inactive)	2.25	-1.53 (inactive)	-1.89 (inactive)	-2.99
O=C1OCC=C[C@H]2OC34C=CCN(c5ccc6ccccc6c5)C(=O)[C@H]3N(CCCCCO)C(=O)[C@@H]4[C@@H]12 (stereo not given in full)	-0.137	0.234 (inactive)	0.494 (inactive)	0.724 (inactive)	0.0532 (inactive)	-0.884	-0.0963	-1.92	-1.41	-0.968	-0.186 (inactive)	0.407	2.04 (inactive)	0.132 (inactive)	1 (inactive)	0.162 (inactive)	-0.798	1.57 (inactive)	0.056 (inactive)	2.93
C=CCC(OC(C)=O)[C@@H]1[C@@H](N(Cc2ccc(-c3ccccc3)cc2)C(=O)c2ccc(C)cc2)c2cc(OCCCO)ccc2N1C(=O)Cc1ccc2ccccc2c1 (stereo not given in full)	-0.0632	-0.889 (inactive)	-0.0727 (inactive)	1.66 (inactive)	-0.515 (inactive)	0.129	-0.0986	0.0508	-0.577	1	2.43 (inactive)	-0.0011	-0.0828 (inactive)	-0.66 (inactive)	-1.45 (inactive)	-0.938 (inactive)	1.23	-1.68 (inactive)	0.934 (inactive)	1.62
CCCC=C(CCC)[C@@H](NC(=O)CCc1ccccc1)c1ccc(C(F)(F)F)cc1	-0.0114	-2.08 (inactive)	0.715 (inactive)	-0.568 (inactive)	0.318 (inactive)	1.07	0.0374	0.983	0.801	-0.37	-1.56 (inactive)	0.73	1.71 (inactive)	0.542 (inactive)	1.8 (inactive)	1.01 (inactive)	0.697	-0.975 (inactive)	-1.6 (inactive)	2.78
